Assay outcomes: PubChem BioAssay, National Center for Advancing Translational Sciences (NCATS)
In the library only some 6.9% were active in any assay of this set; here they are far more common.
IL1B secr inh: inhibitors of inflammasome signaling (IL-1 beta secretion). activity change, % at 57.5 µM. THP-1 LPS/ATP IL-1B secretion, AlphaLISA, 16 h; stronger effect = lower value. actives 4.7% (n = 360,000); in the data active = activity change below about -50%; inconclusive = mostly about -30% to -49%
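THP-1 cells pretreated 1 hr with compounds (up to 57.5 uM final), then stimulated with LPS (250 ng/mL final) plus ATP (1.25 mM final); secreted IL-1B measured by AlphaLISA after 16 hr, decreased signal indicating inhibition.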
MCF10A rereplic: induces DNA re-replication in MCF 10a normal breast cells; actives 2.9% (n = 350,000); Potency, µM (series often up to 46.1 µM), actives largely listed as activators; MCF 10A DNA re-replication, Hoechst nuclear intensity, 48 h; AID 624296; also: nearly all actives have a fitted effect of over 50% in size
SW480 rereplic: induces DNA re-replication in SW480 colon adenocarcinoma cells | SW480 DNA re-replication, Hoechst DNA content imaging, 48 h | Potency, µM (highest dose often 46.1 µM), hits mostly activators | actives 1.8% (n = 340,000) | AID 624297; also: nearly all actives have a fitted effect of over 55% in size
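Image-based DNA-content assay: after two days of treatment, nuclei were labelled with the DNA dye Hoechst and imaged, and hits were compounds raising the count of nuclei showing high fluorescence intensity.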
Giardia kill: kills Giardia lamblia. Giardia lamblia trophozoite viability. activity change, % at 7.66 µM, hits read low. actives 0.15% (n = 340,000). AID 540267; in the data active = activity change below about -80%; inconclusive = between about -30% and that limit;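 also: parasites exposed to compound for two days anaerobically before the ATP read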
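Luminescent ATP signal served as the viability read-out, measured 15-30 min after adding ATP detection reagent to trophozoites that had been incubated with compounds for 48 hrs at 37 deg C anaerobically at 100 cells/well.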
Vif-APOBEC3F blk: blocks the Vif interaction with APOBEC3F | AID 602313 | Potency, µM (top dose mostly 46.1 µM) | actives 0.2% (n = 390,000) | HeLa A3F-eYFP + Vif (tagged APOBEC3F with the HIV-1 protein that degrades it), YFP fluorescence increase; also: nearly all actives have a fitted effect of over 65% in size
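HeLa cells stably expressing Vif plus C-terminally eYFP-tagged A3F were seeded, incubated overnight at 37 deg C, dosed with compound, incubated overnight again at 37 deg C. Yellow fluorescence (Ex 488/Em 500-530) reported blocked Vif-mediated A3F-eYFP degradation.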
Vif-A3G inh: Vif-A3G binding inhibition. HeLa A3G-eYFP + Vif (tagged APOBEC3G with the HIV-1 protein that degrades it), YFP fluorescence, overnight. Potency, µM (top dose mostly 46.1 µM), actives largely listed as inhibitors. actives 0.076% (n = 410,000). AID 602310; also: nearly all actives have a fitted effect of over 60% in size
Target sequence (Q9HC16 whole entry, looked up): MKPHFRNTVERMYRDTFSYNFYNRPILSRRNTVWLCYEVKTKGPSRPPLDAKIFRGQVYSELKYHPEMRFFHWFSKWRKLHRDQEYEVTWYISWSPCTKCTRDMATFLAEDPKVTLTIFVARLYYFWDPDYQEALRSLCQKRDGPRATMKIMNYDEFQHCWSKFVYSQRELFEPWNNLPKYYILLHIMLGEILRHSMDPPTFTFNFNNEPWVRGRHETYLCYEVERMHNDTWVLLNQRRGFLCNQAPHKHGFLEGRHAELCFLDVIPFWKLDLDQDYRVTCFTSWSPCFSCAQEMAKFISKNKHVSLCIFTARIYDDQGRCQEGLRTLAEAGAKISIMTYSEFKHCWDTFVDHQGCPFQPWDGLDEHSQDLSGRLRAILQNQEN
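Read-out is eYFP fluorescence (Ex 488/Em 500-530) from Vif-expressing HeLa A3G-eYFP cells; more signal means A3G escaped Vif-mediated degradation. Cells plated overnight, compound pinned in, incubated overnight at 37 deg C.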
Hits are given with their value; [ ] = another dose, or the depositor's remark. Unless noted, calls follow the shape of the dose curve; as a rule, active = well fitted curve in the direction sought with a large enough effect; inconclusive = small, poorly fitted or top-dose-only effect, or another doubt; inactive = no such curve, though single readings can be large; an effect the other way counts as inactive or inconclusive.

`O=C(CN1CCCC1)Nc1nc(-c2ccc(Cl)cc2)cs1` gave IL1B secr inh inactive and Vif-A3G inh inactive.
Cc1ccc2cc(CN(CCCN3CCOCC3)C(c3nnnn3Cc3ccco3)C(C)C)c(=O)[nH]c2c1C (centres undefined) was read as IL1B secr inh inactive, MCF10A rereplic inconclusive, SW480 rereplic 21µM, Giardia kill inactive, Vif-APOBEC3F blk inactive and Vif-A3G inh inactive.
For Cc1cccc(N(C)S(=O)(=O)c2ccc(-c3cnc(C4CC4)o3)cc2)c1 the results were IL1B secr inh inactive, MCF10A rereplic 23.1µM, SW480 rereplic 0.146µM, Giardia kill inactive, Vif-APOBEC3F blk inactive and Vif-A3G inh inactive.
COc1ccc(CCNCc2c(C(=O)O)c(C)n(Cc3ccccc3C)c2C)c(OC)c1 was read as Vif-APOBEC3F blk inactive and Vif-A3G inh inactive.
Screening O=C(Nc1ccc2nc(SCc3ccccc3)sc2c1)c1ccccc1F returned Vif-APOBEC3F blk inactive and Vif-A3G inh inactive.
CCCNC(=O)c1cc2c(c(-c3cccc(-c4cc5ccccc5o4)c3)n1)[C@H](CCO)N(C(=O)NC(C)C)C2 was read as IL1B secr inh -72.1.
COc1ccc(C(C[N+](=O)[O-])c2c(C)cc3ccccn23)cc1 (centres undefined) was read as IL1B secr inh inactive, MCF10A rereplic 20.6µM, SW480 rereplic inconclusive, Giardia kill inactive, Vif-APOBEC3F blk inactive and Vif-A3G inh inconclusive.
For COc1ccc(C)cc1NS(=O)(=O)c1c(C(=O)N2CCCCCC2)c(C)n(C)c1C the results were Vif-APOBEC3F blk inactive and Vif-A3G inh inactive.
COc1ccc(C(C)=O)cc1Cn1c(C)c(C(=O)NCc2cccc(C)c2)sc1=O was read as IL1B secr inh -79 and Vif-A3G inh inactive.
`CC(C)Cn1cnc2c(SCc3ccccc3Cl)nc(N)nc21` gave IL1B secr inh inconclusive, MCF10A rereplic inconclusive, SW480 rereplic inactive, Giardia kill inactive, Vif-APOBEC3F blk inactive and Vif-A3G inh inactive.
`C=CCNC(=O)c1cnn2c1NC(=C)C=C2C` gave Vif-A3G inh inactive.
`O=C(N/N=C/c1ccc2c(c1)OCO2)c1cccc2ccccc12` gave IL1B secr inh inactive, MCF10A rereplic 16µM, SW480 rereplic inactive, Giardia kill inactive, Vif-APOBEC3F blk inactive and Vif-A3G inh inconclusive.
`COc1ccc(C2CC(c3ccccc3Cl)=NN2c2ccc(S(N)(=O)=O)cc2)cc1` (centres undefined) gave IL1B secr inh inconclusive, MCF10A rereplic inconclusive, SW480 rereplic 2.31µM, Giardia kill inactive, Vif-APOBEC3F blk inactive and Vif-A3G inh inactive.
`CCOc1ccccc1C(=O)Nc1cc2c(cc1N1CCCCC1)n(C)c(=O)n2C` gave Vif-APOBEC3F blk inactive and Vif-A3G inh inactive.
`COc1cc(C(=O)Nc2ccc3c(c2)nc(C)n3C)cc(OC)c1OC` gave IL1B secr inh inactive, MCF10A rereplic inactive, SW480 rereplic 15µM, Giardia kill inactive, Vif-APOBEC3F blk inconclusive and Vif-A3G inh inconclusive.
For CCN1CCN(C(c2ccc(F)cc2)c2nnnn2Cc2cccs2)CC1 (centres undefined) the results were IL1B secr inh inactive, MCF10A rereplic 23µM, SW480 rereplic inconclusive, Giardia kill inactive, Vif-APOBEC3F blk inactive and Vif-A3G inh inactive.
For Cc1ccc(-c2cc(NC(=O)CCl)n(-c3ccccc3)n2)cc1 the results were IL1B secr inh -98.7, MCF10A rereplic inconclusive, SW480 rereplic inconclusive, Giardia kill inactive, Vif-APOBEC3F blk inactive and Vif-A3G inh inactive.
`CCOc1ccc(CNC(=O)c2cnc3sc(N4CCOCC4)nn3c2=O)cc1OC` gave Vif-APOBEC3F blk inactive and Vif-A3G inh inactive.
Cc1ccc(NC(=O)c2ccc3c(c2)OCCO3)cc1S(=O)(=O)Nc1cccc(Cl)c1 was read as IL1B secr inh -57, MCF10A rereplic inconclusive, SW480 rereplic inactive, Giardia kill inactive, Vif-APOBEC3F blk inactive and Vif-A3G inh inactive.
CC(=O)c1ccc(OCC(O)CN2CCN(S(=O)(=O)c3c(C)c(C)cc(C)c3C)CC2)cc1 (centres undefined) was read as IL1B secr inh -62.3, MCF10A rereplic inconclusive, SW480 rereplic inconclusive, Giardia kill inactive, Vif-APOBEC3F blk inactive and Vif-A3G inh inactive.
COc1ccc(SCC(Cc2ccccc2)N2CCN(CCc3ccccc3)CCC2=O)cc1 (centres undefined) was read as Giardia kill inactive and Vif-A3G inh inactive.
`CCOc1cccc(C(=O)Nc2cccc(-c3nnc(-c4ccccc4)o3)c2)c1` gave IL1B secr inh -72.9, MCF10A rereplic inconclusive, SW480 rereplic inconclusive, Giardia kill inactive, Vif-APOBEC3F blk inactive and Vif-A3G inh inactive.
C=CCC(CC=C)(CNC(=O)C(=O)Nc1ccc(Br)cc1)c1ccc(OC)c(OC)c1 was read as Vif-APOBEC3F blk inactive and Vif-A3G inh inactive.
Screening Cc1ccc2cc(CN(Cc3ccccc3)Cc3nnnn3C3CCCC3)c(=O)[nH]c2c1 returned IL1B secr inh -63, MCF10A rereplic inactive, SW480 rereplic inconclusive, Giardia kill inactive, Vif-APOBEC3F blk inactive and Vif-A3G inh inactive.
COc1ccc(-c2c3c(nc4sc(C(=O)Nc5cc(C)on5)c(N)c24)CCC3)cc1 was read as IL1B secr inh -88.3, MCF10A rereplic 1.46µM, SW480 rereplic 18.4µM, Giardia kill inactive, Vif-APOBEC3F blk inactive and Vif-A3G inh inactive.
For CCCCNC(=O)CCCn1c(=O)c2ccccc2n(CC(=O)Nc2ccccc2OCC)c1=O the results were Vif-APOBEC3F blk inactive and Vif-A3G inh inactive.
O=C(NCCN1CCC(n2c(=O)[nH]c3ccccc32)CC1)c1ccncc1 was read as IL1B secr inh inactive.
`CCc1ccccc1NC(=O)NC(CC)Cn1nnc2ccccc2c1=O` (centres undefined) gave Vif-APOBEC3F blk inactive and Vif-A3G inh inactive.
`Cc1ccc(C(=O)N/N=C/c2c[nH]c3ccccc23)o1` gave IL1B secr inh inactive, MCF10A rereplic inactive, SW480 rereplic inactive, Giardia kill inactive, Vif-APOBEC3F blk inactive and Vif-A3G inh inactive.
